Source: the supplement of paper PMC13380429

Key:
[1] = system: Vero E6 infected with SARS-CoV-2; test: morphology score (similarity to uninfected cells); higher = more like uninfected cells; conditions: 24 h
[2] = system: Vero E6 infected with SARS-CoV-2; test: SARS-CoV-2 infection rate relative to infected DMSO; higher = more infection, active = 60 or less; conditions: 24 h

Row | Structure (SMILES) | morphology score [1] | SARS-CoV-2 infection rate [2]
1 | Nc1ccccc1NC(=O)c1ccc(CNc2nccc(-c3cccnc3)n2)cc1 [mocetinostat] (0.833333 µM) | -0.00842 | 104% (inactive)
2 | COc1ccccc1N1CCN(CCCCNC(=O)c2ccc(-c3ccc(C(C)=O)cc3)cc2)CC1 (10 µM) | -0.218 | 113% (inactive)
3 | C[C@]12CC[C@@H]3c4ccc(O)cc4C[C@@H](CCCCCCCCC[S+]([O-])CCCC(F)(F)C(F)(F)F)[C@H]3[C@@H]1CC[C@@H]2O (stereo not given in full) [fulvestrant] (10 µM) | -0.187 | 110% (inactive)
4 | Cc1onc(O)c1C[C@@H](N)C(=O)O (racemic) (10 µM) | 0.0374 | 104% (inactive)
5 | Oc1cc2c(cc1O)C(c1ccccc1)CNCC2 (stereo not given) (10 µM) | -0.34 | 116% (inactive)
6 | N#C/C(=C1/SC[C@@H](c2ccc(Cl)cc2Cl)S1)n1ccnc1 [luliconazole] (10 µM) | 0.0257 | 104% (inactive)
7 | Nc1nc(=O)c2nc(CNc3ccc(C(=O)N[C@@H](CCC(=O)O)C(=O)O)cc3)cnc2[nH]1 [folic-acid] (10 µM) | 0.207 | 102% (inactive)
8 | CC(C)(C)c1cc(C(C)(C)C)c(NC(=O)c2c[nH]c3ccccc3c2=O)cc1O [ivacaftor] (10 µM) | 0.363 | 93% (inactive)
9 | CC(C)C(=O)Nc1ccc([N+](=O)[O-])c(C(F)(F)F)c1 [flutamide] (10 µM) | -0.24 | 112% (inactive)
10 | CN(C)C(=N)NCCC[C@H](N)C(=O)O [asymmetrical-dimethylarginine] (10 µM) | 0.217 | 95.5% (inactive)
